Results published in the supplement of paper PMC11732987, “Enantioselective OTUD7B fragment discovery through chemoproteomics screening and high-throughput optimisation” (Communications Chemistry, 2025).

Legend:
Test in all cases: log2 ratio of Biotin-Ahx-Ub-VS probe labelling (fragment/DMSO); higher = less target engagement (more negative = stronger competition), active = hit call of the paper (q ≤ 0.05, log2 ratio ≤ -1)
Details in all cases: compound concentration: 200 uM; treatment time: 3 h
[1] = biological target: USP34 (UniProt Q70CQ2)
USP34, sequence (Q70CQ2 whole entry, the tested form may be a part): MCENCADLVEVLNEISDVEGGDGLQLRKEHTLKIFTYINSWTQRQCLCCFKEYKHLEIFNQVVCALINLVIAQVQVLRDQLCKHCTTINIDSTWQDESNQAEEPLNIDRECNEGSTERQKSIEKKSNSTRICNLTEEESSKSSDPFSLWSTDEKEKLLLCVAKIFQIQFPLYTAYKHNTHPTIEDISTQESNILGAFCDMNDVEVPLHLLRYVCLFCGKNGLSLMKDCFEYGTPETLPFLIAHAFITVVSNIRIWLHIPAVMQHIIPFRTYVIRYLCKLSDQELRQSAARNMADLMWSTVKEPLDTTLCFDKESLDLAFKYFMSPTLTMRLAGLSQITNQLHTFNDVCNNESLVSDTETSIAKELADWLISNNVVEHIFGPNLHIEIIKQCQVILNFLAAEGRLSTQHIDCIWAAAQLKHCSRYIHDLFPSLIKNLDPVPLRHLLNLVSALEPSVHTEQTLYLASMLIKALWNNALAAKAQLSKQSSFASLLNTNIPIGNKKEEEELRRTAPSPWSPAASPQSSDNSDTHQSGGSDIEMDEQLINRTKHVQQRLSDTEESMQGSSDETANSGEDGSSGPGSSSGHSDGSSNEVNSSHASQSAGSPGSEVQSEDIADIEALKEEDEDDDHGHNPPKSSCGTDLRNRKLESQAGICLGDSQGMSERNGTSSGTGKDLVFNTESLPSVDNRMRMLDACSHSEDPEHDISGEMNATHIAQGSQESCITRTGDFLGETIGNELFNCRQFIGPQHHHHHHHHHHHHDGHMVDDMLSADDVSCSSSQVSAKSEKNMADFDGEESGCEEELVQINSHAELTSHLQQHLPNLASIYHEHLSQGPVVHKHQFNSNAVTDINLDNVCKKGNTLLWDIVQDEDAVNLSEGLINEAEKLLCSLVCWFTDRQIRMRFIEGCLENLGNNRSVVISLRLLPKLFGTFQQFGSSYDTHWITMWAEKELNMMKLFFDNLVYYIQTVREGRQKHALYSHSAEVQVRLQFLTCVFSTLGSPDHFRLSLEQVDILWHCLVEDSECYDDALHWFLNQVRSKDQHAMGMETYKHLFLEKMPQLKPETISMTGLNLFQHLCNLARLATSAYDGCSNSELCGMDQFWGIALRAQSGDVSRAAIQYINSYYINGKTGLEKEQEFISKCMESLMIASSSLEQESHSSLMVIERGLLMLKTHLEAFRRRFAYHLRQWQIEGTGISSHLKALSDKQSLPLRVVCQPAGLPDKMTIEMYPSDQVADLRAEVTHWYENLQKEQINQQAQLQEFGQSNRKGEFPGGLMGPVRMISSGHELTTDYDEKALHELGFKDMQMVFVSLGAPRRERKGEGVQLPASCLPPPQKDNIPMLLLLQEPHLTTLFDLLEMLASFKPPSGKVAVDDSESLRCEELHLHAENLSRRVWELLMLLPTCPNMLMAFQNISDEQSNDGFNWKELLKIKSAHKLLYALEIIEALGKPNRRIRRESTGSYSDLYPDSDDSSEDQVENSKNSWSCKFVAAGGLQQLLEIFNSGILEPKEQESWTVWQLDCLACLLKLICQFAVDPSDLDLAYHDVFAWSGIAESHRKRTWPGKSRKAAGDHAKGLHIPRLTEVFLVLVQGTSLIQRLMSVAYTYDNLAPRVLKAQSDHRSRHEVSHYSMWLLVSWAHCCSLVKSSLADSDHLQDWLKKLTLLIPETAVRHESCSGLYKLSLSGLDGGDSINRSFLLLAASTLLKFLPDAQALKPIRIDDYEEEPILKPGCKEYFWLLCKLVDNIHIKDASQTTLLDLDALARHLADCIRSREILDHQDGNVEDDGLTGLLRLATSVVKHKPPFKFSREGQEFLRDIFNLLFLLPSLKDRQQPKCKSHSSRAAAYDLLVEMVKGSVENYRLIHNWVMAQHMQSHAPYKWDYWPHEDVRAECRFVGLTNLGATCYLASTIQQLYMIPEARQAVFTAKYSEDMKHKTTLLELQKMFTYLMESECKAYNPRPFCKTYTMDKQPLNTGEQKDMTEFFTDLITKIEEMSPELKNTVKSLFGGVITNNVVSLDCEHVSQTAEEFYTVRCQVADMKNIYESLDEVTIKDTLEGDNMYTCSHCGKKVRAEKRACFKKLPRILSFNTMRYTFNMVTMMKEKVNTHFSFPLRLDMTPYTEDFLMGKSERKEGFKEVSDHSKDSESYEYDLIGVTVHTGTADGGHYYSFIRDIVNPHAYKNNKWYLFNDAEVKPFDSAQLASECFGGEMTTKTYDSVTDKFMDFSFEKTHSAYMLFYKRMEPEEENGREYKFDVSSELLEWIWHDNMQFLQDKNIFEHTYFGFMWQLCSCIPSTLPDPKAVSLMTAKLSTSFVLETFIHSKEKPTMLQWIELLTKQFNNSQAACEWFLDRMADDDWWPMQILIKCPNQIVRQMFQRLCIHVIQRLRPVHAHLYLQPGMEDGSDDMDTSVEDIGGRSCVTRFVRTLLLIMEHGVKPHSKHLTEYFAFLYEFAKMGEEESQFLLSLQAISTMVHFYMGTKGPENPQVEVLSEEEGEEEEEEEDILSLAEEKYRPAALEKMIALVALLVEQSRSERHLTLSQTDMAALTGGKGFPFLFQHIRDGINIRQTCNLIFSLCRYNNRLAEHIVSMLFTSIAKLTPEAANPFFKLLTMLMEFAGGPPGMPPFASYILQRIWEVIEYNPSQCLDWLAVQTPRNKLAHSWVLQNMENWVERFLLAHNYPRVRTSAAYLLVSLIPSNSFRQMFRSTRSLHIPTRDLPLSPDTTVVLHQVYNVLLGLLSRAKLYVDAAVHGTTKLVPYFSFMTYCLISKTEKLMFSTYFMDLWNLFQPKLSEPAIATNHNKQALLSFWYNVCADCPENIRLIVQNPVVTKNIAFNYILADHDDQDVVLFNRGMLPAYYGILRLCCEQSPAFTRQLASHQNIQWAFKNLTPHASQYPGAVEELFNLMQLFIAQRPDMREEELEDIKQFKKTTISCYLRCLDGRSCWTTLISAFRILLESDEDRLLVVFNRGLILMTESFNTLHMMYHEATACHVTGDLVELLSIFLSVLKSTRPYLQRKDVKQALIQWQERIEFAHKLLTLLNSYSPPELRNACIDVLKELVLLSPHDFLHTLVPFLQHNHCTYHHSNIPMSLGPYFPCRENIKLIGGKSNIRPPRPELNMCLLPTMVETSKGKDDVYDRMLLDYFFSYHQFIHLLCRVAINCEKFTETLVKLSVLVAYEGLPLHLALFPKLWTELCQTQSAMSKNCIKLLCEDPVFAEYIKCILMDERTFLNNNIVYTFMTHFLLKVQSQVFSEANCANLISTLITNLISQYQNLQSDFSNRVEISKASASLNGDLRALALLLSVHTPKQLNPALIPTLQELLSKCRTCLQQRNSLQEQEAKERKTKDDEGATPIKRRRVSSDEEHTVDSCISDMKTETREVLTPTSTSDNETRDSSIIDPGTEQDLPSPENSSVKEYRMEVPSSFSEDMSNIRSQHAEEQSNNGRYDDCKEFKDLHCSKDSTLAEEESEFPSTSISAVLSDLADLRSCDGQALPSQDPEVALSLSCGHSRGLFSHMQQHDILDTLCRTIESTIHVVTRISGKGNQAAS
Summary of the method: (§1)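 Average log2 ratios of fragment over vehicle were obtained by unpaired t-test from global-median-normalised Spectronaut label-free quantities. Proteins with ≥2 unique peptides were included. HEK293T lysate (495 µg per sample) was treated in triplicate with fragment at 200 µM or vehicle for 3 h, then with Biotin-Ahx-Ub-VS at 0.5 µM final for 1 h, and labelled DUBs were NeutrAvidin-enriched and run by diaPASEF LC-MS/MS.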

[2] = biological target: T1, USP36 (UniProt Q9P275)
T1 sequence (whole entry): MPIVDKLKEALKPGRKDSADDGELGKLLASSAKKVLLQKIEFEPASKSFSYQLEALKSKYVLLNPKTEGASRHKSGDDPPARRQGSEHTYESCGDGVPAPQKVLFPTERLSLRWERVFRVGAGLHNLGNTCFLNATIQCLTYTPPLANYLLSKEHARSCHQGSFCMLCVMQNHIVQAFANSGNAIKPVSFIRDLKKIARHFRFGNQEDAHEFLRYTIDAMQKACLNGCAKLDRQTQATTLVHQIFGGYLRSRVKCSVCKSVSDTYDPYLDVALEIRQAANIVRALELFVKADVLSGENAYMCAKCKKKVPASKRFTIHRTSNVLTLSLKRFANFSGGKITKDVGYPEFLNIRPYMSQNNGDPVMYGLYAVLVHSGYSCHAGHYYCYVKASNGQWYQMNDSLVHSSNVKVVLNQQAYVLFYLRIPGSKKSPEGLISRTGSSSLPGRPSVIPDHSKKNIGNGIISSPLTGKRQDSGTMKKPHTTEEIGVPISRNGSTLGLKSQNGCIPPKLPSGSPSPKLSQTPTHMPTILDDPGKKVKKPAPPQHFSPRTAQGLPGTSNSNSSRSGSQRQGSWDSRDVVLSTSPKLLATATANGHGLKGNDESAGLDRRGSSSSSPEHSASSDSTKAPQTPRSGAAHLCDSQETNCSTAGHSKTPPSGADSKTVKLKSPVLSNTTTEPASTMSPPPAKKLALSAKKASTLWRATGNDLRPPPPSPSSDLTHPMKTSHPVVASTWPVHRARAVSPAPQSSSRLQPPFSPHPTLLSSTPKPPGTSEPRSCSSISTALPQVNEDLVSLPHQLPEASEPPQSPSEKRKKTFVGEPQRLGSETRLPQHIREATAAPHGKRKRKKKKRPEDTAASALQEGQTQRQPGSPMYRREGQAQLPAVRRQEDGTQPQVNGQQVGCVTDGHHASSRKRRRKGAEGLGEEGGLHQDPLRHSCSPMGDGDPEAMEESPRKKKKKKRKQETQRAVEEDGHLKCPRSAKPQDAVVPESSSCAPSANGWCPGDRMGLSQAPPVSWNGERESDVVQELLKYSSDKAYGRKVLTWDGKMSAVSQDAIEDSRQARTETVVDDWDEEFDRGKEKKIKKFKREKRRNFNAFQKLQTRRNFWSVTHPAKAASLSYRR
Summary of the method: as §1

[3] = biological target: T2, USP38 (UniProt Q8NB14)
T2 sequence (whole entry): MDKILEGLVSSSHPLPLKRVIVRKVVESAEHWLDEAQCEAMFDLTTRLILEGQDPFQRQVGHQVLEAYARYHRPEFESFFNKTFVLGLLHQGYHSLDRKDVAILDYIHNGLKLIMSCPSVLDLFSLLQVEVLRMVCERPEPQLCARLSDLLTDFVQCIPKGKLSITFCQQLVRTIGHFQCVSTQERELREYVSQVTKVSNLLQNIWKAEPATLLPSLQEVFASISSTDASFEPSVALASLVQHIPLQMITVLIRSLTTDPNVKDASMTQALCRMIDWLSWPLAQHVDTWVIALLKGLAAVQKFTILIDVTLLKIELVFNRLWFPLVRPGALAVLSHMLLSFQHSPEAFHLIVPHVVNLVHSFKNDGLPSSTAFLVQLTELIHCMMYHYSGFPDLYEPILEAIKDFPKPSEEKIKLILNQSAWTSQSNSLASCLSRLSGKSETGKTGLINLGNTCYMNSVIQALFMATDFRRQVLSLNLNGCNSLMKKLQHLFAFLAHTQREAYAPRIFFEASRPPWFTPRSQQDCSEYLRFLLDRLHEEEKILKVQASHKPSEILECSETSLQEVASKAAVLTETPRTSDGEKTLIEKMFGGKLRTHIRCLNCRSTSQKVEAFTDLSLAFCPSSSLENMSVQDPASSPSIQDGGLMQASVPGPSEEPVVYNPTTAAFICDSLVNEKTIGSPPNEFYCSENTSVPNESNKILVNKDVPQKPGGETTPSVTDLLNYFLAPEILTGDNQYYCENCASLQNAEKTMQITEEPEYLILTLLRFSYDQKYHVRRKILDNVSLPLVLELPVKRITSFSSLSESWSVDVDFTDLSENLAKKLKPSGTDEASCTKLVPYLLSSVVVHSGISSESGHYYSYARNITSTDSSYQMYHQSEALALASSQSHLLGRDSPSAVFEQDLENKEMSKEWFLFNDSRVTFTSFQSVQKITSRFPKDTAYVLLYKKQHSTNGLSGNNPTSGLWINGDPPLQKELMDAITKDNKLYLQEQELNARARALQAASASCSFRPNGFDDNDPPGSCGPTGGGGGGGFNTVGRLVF
Summary of the method: as §1

[4] = biological target: T3, USP39 (UniProt Q53GS9)
T3 sequence (whole entry): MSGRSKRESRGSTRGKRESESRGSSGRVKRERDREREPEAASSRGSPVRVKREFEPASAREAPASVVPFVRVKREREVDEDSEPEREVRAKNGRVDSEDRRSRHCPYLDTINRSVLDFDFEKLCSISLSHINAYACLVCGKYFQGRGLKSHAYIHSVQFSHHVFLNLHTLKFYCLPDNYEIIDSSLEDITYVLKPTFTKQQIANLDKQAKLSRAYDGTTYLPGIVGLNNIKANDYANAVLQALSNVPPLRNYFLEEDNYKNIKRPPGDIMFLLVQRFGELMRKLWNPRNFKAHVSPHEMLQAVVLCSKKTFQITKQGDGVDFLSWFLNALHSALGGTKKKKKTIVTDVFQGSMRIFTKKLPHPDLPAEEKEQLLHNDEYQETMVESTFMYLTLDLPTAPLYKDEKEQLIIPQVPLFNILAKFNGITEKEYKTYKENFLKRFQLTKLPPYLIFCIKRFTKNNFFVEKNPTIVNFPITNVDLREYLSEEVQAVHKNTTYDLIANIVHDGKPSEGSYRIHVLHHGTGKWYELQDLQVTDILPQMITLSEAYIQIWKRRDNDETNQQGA
Summary of the method: as §1

[5] = biological target: T4, USP4 (UniProt Q13107)
T4 sequence (whole entry): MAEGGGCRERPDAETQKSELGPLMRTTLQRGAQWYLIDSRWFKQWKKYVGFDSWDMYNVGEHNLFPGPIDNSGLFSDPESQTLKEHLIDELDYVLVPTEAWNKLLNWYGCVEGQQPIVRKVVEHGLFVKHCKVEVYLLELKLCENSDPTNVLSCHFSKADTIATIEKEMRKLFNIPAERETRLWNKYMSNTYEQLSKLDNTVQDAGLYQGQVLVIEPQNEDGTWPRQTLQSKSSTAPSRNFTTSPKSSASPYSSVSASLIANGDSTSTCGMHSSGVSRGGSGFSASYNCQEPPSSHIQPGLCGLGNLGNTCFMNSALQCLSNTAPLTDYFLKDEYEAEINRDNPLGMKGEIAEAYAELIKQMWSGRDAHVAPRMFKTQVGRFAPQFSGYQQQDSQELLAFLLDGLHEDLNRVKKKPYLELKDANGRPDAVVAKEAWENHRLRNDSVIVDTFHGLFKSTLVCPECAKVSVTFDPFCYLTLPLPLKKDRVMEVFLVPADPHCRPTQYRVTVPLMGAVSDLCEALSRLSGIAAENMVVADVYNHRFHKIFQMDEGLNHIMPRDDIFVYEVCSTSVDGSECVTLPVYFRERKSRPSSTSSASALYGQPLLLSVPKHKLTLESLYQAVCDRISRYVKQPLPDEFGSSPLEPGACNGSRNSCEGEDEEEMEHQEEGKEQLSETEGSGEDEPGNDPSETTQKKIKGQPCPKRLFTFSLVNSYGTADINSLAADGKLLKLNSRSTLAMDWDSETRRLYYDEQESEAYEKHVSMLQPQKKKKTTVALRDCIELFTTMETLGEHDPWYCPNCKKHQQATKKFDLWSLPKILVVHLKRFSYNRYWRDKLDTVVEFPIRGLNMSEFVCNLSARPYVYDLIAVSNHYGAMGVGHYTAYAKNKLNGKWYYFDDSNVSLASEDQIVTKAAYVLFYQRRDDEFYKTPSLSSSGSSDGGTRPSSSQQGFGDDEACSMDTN
Summary of the method: as §1

Measured: log2 ratio of Biotin-Ahx-Ub-VS probe labelling

O=C(CCl)Nc1cccc(NC(=O)c2ccccc2)c1
inactive: [1] 0.0355 | [2] -0.11 | [3] 0.15 | [4] 0.0551 | [5] 0.199
